The text below walks through data of PubChem BioAssay.

The test system of test [1] is Plasmodium falciparum Sir2 (PF13_0152, Sir2A). Description: Plasmodium falciparum Sir2A binding compounds – biochemical, small-molecule microarray, 635 nm fluorescence, primary screen (AID 1098).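 Also: score merges spot fluorescence intensity with its signal-to-noise ratio.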 The conditions noted are these: fluorescence 635 nm, higher = more signal.
Test [2] in a line: probe aDKK1 binding to arrayed compounds – biochemical, biotinylated probe, 635/667 nm fluorescence, primary screen (AID 1099).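 Also: score merges 667nm spot fluorescence with signal to noise across triplicate slides.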 The conditions noted are these: small-molecule microarray, higher = more signal.
Test [3] in a line: probe aCHRDL2 binding to arrayed compounds – biochemical, biotinylated probe, 635/667 nm fluorescence, primary screen (AID 1100). The conditions noted are these: small-molecule microarray, higher = more signal.
Test [4] is described as follows: change in splice reporter luminescence, either direction, cell-based, HEK293, spliceosome inhibition project, primary screen (AID 1101).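 Also: HEK293 cells carrying a splicing-competent luciferase reporter gene; test concentration not given here.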 The conditions noted are these: HEK293 splicing luciferase reporter, 24 h, higher = more signal, called active from +8 up or from −8 down. For orientation: A reporter such as luciferase makes a cellular process visible.
In test [5] the target is Fibroblast growth factor 10 (Homo sapiens) (UniProt O15520). Put plainly: compounds binding fibroblast growth factor 10 – biochemical, small-molecule microarray, 635 nm fluorescence, primary screen (AID 1102). The note with it: FGF10 binding, fluorescence 635 nm, higher = more signal.
Test [6] relates to glycogen synthase kinase-3 (GSK3A per assay name; protocol says GSK3B). Description: compounds binding glycogen synthase kinase-3 – biochemical, small-molecule microarray, 635 nm fluorescence, GSK3A, primary screen (AID 1103). Also: the record names both GSK3A and GSK3B. The note with it: fluorescence 635 nm, higher = more signal.
The target of test [7] is Epidermal growth factor receptor (Homo sapiens) (UniProt P00533). Put plainly: compounds binding epidermal growth factor receptor – biochemical, small-molecule microarray, 635 nm fluorescence, primary screen (AID 1104).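 Also: score merges 667 nm emission intensity with spot signal to noise over triplicate slides.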 The note with it: EGFR binding, higher = more signal.
The target in test [8] is Follistatin-related protein 3 (Homo sapiens) (UniProt O95633). Description: compounds binding follistatin-related protein 3 – biochemical, small-molecule microarray, 635 nm fluorescence, primary screen (AID 1105).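 Also: score merges emission near 667 nm and signal to noise per printed spot across three slides.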 The conditions noted are these: FSTL3 binding, higher = more signal.
Test [9] addresses Dickkopf-related protein 1 (Homo sapiens) (UniProt O94907). Description: small molecules binding DKK1 protein – biochemical, small-molecule microarray, 635 nm fluorescence scan, primary screen (AID 1106).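 Also: score merges emission near 667 nm with signal to noise over three replicate slides.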 The conditions noted are these: higher = more signal.
Test [10] relates to Inhibin beta A chain (activin A). Put plainly: small molecules binding activin A – biochemical, small-molecule microarray, 635 nm fluorescence scan, primary screen (AID 1107).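 Also: mouse activin A protein probed at 4.33 µg/mL on printed slides; score merges bound-protein fluorescence near 667 nm with spot signal-to-noise.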 The conditions noted are these: INHBA, higher = more signal.
Test [11] deals with Human papillomavirus type 1a protein E7 (residues 44-93). Put plainly: small molecules binding HPV E7 44-93 – biochemical, small-molecule microarray, residues 44-93, 635 nm fluorescence, primary screen (AID 1108).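 Also: E7 fragment applied at 1 µg/mL in TBST for 1 h at 4 C; score combines spot fluorescence with its signal to noise ratio.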 The note with it: fluorescence 635 nm, higher = more signal.
Test [12] is described as follows: hepatitis C replication reporter changes, two-sided – Huh7 cells, luciferase reporter, HCV replication inhibitor project, primary screen (AID 1109).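 Also: huh7 hepatoma cells harbouring a luciferase neomycin HCV replicon reporter; luciferase luminescence as measure of HCV replicon replication; test concentration not given here.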 The note with it: Huh7 HCV replicon luciferase reporter, 48 h; higher = more signal.
Test [13] deals with Left-right determination factor 2 (Homo sapiens) (UniProt O00292). Description: small molecules binding LEFTY2 protein – biochemical, small-molecule microarray, 635 nm fluorescence scan, primary screen (AID 1110). The note with it: higher = more signal.
For test [14], the target named is Calmodulin-1 (Homo sapiens) (UniProt P0DP23). Description: small molecules binding calmodulin-1 with EGTA – biochemical, small-molecule microarray, Cy5-labelled CALM1, profiling panel (AID 1111).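 Also: labelled calmodulin applied in Tris saline Tween buffer holding calcium plus EGTA and DTT.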 The note with it: Cy5-CALM1 binding fluorescence, higher = more signal.
For test [15] the target is unchanged. Description: small molecules binding Ca-loaded calmodulin-1 – biochemical, small-molecule microarray, Cy5-labelled CALM1, plus calcium, artefact control for SMM control-protein annotation, profiling panel (AID 1112).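 Also: score merges spot fluorescence with signal to noise from triplicate slides.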 The note with it: Cy5-CALM1 binding fluorescence, higher = more signal.
Test [16] is described as follows: probe aWnt5a binding to arrayed compounds – biochemical, biotinylated probe, 635/667 nm fluorescence, primary screen (AID 1113).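 Also: score merges 667 nm fluorescence intensity with signal-to-noise per printed feature.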 The conditions noted are these: small-molecule microarray, higher = more signal.
Test [17] can be described thus: probe aShh binding to arrayed compounds – biochemical, biotinylated probe, 635/667 nm fluorescence, primary screen (AID 1114).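 Also: probe is biotin-labelled aShh protein from a stem cell growth factor screen; measures binding of labelled protein to compounds printed on the slide; score merges feature fluorescence at 667 nm with signal-to-noise.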 The note with it: small-molecule microarray, higher = more signal.
A short description of test [18]: probe aNog binding to arrayed compounds – biochemical, biotinylated probe, 635/667 nm fluorescence, primary screen (AID 1115).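 Also: probe is biotinylated aNog protein used at 0.15 µg/mL for 1 h at 4 C; z-score combines 667 nm fluorescence of each spot with its signal to noise.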 The conditions noted are these: small-molecule microarray, higher = more signal.
In test [19] the target is Torsin-1A-interacting protein 1 (Homo sapiens) (UniProt Q5JTV8). Put plainly: compound microarray binding of lysate hLAP1 – cell lysate, small-molecule microarray, COS7 lysate, 635/667 nm fluorescence, primary screen (AID 1116). The note with it: 635 nm fluorescence, higher = more signal.
The target of test [20] is Alpha-bungarotoxin (Bungarus multicinctus) (UniProt P60615). Put plainly: compounds binding labelled alpha-BTX control protein – biochemical, small-molecule microarray, Alexa647 label, 635/667 nm fluorescence, artefact control for SMM control protein annotation, profiling panel (AID 1117). The note with it: alpha-BTX-A647 binding fluorescence, higher = more signal.

SMILES strings stand for the structures. The source made the active and inactive calls.

Chain of Epidermal growth factor receptor (Homo sapiens) (P00533 whole entry, looked up): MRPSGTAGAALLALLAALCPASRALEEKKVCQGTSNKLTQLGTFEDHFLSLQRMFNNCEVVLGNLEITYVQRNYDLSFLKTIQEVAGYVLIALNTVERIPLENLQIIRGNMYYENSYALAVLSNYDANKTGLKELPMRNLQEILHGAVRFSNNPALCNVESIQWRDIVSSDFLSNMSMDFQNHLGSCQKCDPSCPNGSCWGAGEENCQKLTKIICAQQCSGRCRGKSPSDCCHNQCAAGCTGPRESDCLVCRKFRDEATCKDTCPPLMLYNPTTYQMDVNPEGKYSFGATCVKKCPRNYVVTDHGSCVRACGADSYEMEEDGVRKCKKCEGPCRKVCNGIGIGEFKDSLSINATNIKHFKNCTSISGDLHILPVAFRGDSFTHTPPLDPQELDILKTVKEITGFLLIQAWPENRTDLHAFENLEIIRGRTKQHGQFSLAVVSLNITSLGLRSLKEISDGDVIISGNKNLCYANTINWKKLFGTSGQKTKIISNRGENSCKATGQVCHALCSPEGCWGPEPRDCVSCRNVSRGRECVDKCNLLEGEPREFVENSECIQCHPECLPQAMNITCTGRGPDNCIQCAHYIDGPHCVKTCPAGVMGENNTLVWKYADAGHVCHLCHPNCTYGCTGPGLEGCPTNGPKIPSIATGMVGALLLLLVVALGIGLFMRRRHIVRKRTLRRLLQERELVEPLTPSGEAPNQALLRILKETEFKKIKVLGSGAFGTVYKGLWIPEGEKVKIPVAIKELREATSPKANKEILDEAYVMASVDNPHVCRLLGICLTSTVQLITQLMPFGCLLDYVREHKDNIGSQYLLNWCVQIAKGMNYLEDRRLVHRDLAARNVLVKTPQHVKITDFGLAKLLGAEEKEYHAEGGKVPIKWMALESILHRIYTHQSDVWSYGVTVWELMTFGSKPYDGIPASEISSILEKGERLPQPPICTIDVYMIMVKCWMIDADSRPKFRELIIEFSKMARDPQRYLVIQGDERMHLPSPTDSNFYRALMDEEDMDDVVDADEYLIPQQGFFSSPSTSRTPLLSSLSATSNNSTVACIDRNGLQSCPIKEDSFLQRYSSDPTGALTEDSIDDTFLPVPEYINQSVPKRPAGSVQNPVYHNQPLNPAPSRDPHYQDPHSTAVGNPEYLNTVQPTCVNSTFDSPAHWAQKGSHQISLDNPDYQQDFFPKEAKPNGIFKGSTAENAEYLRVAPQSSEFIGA
Chain of Fibroblast growth factor 10 (Homo sapiens) (O15520 whole entry, looked up): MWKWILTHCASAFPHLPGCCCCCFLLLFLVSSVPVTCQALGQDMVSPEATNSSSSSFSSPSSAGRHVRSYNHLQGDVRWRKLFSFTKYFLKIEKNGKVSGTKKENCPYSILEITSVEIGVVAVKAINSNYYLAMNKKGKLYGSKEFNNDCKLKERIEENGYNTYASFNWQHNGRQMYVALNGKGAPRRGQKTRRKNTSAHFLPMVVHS
Chain of Alpha-bungarotoxin (Bungarus multicinctus) (P60615 whole entry, looked up): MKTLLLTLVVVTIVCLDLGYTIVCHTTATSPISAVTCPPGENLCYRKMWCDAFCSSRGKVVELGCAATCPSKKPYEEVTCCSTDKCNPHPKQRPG
Chain of Dickkopf-related protein 1 (Homo sapiens) (O94907 whole entry, looked up): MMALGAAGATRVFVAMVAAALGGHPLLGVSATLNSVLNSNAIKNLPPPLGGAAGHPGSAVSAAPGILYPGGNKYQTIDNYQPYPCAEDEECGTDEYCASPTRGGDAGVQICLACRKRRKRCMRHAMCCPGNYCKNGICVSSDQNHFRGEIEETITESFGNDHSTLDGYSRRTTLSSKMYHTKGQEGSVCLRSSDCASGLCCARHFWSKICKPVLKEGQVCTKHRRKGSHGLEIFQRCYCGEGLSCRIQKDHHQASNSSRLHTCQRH
Chain of Left-right determination factor 2 (Homo sapiens) (O00292 whole entry, looked up): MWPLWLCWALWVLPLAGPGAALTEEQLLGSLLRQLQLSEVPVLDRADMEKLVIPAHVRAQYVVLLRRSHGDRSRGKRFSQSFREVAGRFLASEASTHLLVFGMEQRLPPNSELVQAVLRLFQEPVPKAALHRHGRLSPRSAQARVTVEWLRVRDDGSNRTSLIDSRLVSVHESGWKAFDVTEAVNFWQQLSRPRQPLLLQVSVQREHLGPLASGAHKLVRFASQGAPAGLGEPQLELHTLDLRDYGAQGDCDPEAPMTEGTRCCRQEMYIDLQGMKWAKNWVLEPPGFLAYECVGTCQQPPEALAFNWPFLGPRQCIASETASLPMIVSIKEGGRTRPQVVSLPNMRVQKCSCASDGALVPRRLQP
Chain of Torsin-1A-interacting protein 1 (Homo sapiens) (Q5JTV8 whole entry, looked up): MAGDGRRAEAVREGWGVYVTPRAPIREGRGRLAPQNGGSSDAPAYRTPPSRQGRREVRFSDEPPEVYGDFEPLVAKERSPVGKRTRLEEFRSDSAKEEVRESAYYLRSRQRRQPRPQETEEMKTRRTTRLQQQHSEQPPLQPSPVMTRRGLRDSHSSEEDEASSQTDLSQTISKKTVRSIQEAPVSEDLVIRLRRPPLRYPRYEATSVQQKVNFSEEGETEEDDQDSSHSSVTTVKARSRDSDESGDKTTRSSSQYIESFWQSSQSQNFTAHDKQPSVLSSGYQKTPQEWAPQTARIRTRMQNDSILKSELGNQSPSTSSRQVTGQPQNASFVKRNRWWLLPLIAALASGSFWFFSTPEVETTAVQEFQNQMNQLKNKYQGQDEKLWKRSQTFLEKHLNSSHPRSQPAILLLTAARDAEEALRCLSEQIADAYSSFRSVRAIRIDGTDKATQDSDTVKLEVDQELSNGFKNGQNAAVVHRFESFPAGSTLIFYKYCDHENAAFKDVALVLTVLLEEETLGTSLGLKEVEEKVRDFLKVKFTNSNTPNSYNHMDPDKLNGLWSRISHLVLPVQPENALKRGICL
Chain of Follistatin-related protein 3 (Homo sapiens) (O95633 whole entry, looked up): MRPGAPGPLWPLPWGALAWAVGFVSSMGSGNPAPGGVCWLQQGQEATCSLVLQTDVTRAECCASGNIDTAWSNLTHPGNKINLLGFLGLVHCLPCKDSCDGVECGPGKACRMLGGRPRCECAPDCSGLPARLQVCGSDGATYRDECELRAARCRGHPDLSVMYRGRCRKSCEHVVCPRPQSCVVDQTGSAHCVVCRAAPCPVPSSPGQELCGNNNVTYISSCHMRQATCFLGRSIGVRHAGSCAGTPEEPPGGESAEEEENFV

For `O=C1C[C@@](C(=O)O)(c2ccc([N+](=O)[O-])cc2)[C@@H](c2ccc(CO)cc2I)N1CC12CC3CC(CC(C3)C1)C2`, the composite z-score in test [1] came to 0.816; in test [2], 1.23; in test [3], 1.13; in test [5] it was 0.248; in test [6] it was 0.48; in test [7], 0.12. Further, the composite z-score in test [8] was 0.206; in [9], -1.1; in test [10], 0.723; in test [11], 0.997; in [13] it was -0.44; in test [14] it was 1.67. Also, the composite z-score stood at 0.889 in [15]; 0.0206 in test [16]; 0.0434 in [17]; 0.108 in test [18]; 0.817 in [19]; 2.3 in test [20]. Moreover, the z-score in [4] was -0.0388 (inactive); in [12], -3.31.

`C=C[C@H](C)[C@H](O)c1ccc(OCCO)cc1`: the composite z-score in test [1] is 0.771; in test [2], -0.564; in test [3], 0.883; in test [5], -0.772; in test [6] it was -1.21; in [7], -1.58. Besides, the composite z-score in test [8] was -0.607; in test [9], -1.97; in test [10], -2.79; in test [11], -2.7; in [13], -1.42; in test [14] it was -0.215. The composite z-score in test [15] was 0.486; in [16], -0.139; in test [17], -0.108; in test [18] it was -0.278; in test [19], -1.26; in test [20] it was -1.27. Also, the z-score is -0.961 (inactive) in test [4] and -1.54 in test [12].

Turning to `COCCCNC(=O)[C@@]1(Cc2ccccc2I)c2ccccc2C(=O)N(Cc2ccccc2)[C@H]1c1ccc(CO)cc1`, the composite z-score in test [1] was -0.67; in test [2], -0.113; in test [3] it was 0.394; in test [5], -1.25; in test [6] it was -1.43; in test [7], -2.16. Further, the composite z-score was -1.56 in test [8]; -1.41 in test [9]; -1.59 in [10]; 0.609 in test [11]; -2.53 in test [13]; -0.387 in test [14]. In addition, the composite z-score was 0.239 in test [15]; -0.232 in test [16]; -0.0146 in [17]; 0.0327 in test [18]; 0.258 in test [19]; -1.4 in [20]. Further, the z-score in [4] is -0.356 (inactive); in test [12], -1.38.

Take `COC(=O)c1c2oc(c1C(=O)OC)C(=O)N[C@H](Cc1ccccc1)Cn1nncc1C1(CCCCC1)NC(=O)N[C@H](CO)CC2`: the composite z-score in test [1] was 0.0465; in test [2], 0.026; in [3], -0.485; in test [5], 0.0778; in [6], 0.129; in test [7] it was 0.0246. For the same compound, the composite z-score in test [8] was 0.402; in test [9] it was 0.452; in test [10], 0.006; in test [11] it was 0.613; in test [13] it was 0.0801; in test [14], -0.16. Besides, the composite z-score in [15] was -0.661; in test [16], -0.0179; in test [17] it was -0.138; in [18] it was -0.308; in test [19] it was -0.208; in test [20] it was -0.181. Moreover, the z-score in test [4] was -1.46 (inactive); in [12], -0.398.

For the compound `COCCOC(=O)N1C(=O)[C@@]2(c3cc(C#CC4=CCCCC4)ccc31)[C@H](C(=O)N1CCN(c3ncccn3)CC1)[C@H]1C(=O)O[C@H](c3ccccc3)[C@H](c3ccccc3)N1[C@@H]2c1ccc(OCCO)cc1`, the composite z-score is -0.424 in test [1]; 0.282 in test [2]; 0.298 in test [3]; 1.3 in test [5]; 1.18 in [6]; 0.959 in [7]. For the same compound, the composite z-score in [8] was determined as 1.37; in [9] it was 0.994; in [10], 1.26; in test [11], 0.973; in test [13], 0.819; in test [14], 0.585. Further, the composite z-score in [15] is -0.252; in [16], 0.0026; in test [17] it was -0.229; in [18] it was 0.749; in test [19], 1.48; in test [20], 0.229. Also, the z-score in test [4] is -0.902 (inactive); in test [12], -1.46.
